Most compounds without a hit are left out; they make up all but 14% or so of the library.
Marburg entry inh – inhibitors of Marburg virus binding or cell entry; Marburg virus pseudotyped entry inhibition, cell reporter; actives 1.8% (n = 300,000); AID 540276; Potency, µM (doses to about 37.8 µM), most hits filed as inhibitors; calls by dose curve; tested in HEK293 cells
HCV inhibitor – blocks hepatitis C virus; Huh7.5.1 HCVcc-Cre infection, luciferase reporter, 44 h; Potency, µM (doses to about 41.8 µM), hits mostly inhibitors; actives 3.4% (n = 340,000); AID 651820
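Whole-lifecycle infectious HCVcc-Cre system; cells 1,000/well, compound then virus (~0.5 moi) added 4 h after plating, 44 h culture. Luciferase read 15 sec following 15 min substrate incubation, room temp.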
Lassa entry inh – Lassa virus entry inhibition; Lassa virus pseudotype entry inhibition, cell reporter; Potency, µM (series often up to 37.9 µM), most hits filed as inhibitors; actives 1.2% (n = 300,000); calls by dose curve; tested in HEK293 cells; note: nearly all actives have a fitted effect of over 50% in size
HCMV inh – blocks human cytomegalovirus replication; actives 4.5% (n = 410,000); activity change, negative = inhibition, % at 57.5 µM; AID 1259415; HFF cells, HCMV-luciferase reporter, 72 h; hits give low values; in the data active = activity change below about -60%; inconclusive = no clear call, values can overlap the other calls; inactive = above about -39%
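Two compound doses tested in HFFs infected with HCMV-luciferase, MOI 1 PFU/cell, 72 h at 37C. Lysate luminescence read with OneGlo; data normalized against buffer-only and 10uM Salinomycin inhibitor controls.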
Pf growth 96h – P. falciparum growth inhibition at 96 hour, primary screen for plastid delayed-death inhibitors | actives 6.9% (n = 320,000) | Potency, µM (titrated, usually from 28.7 µM), actives largely listed as inhibitors | P. falciparum luciferase reporter growth, 96 h
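Infected RBCs, 2% Hct / 0.05% parasitemia final; luciferase-reporter P. falciparum; cpd 96 h, 37 C, 5% CO2; luciferase detection reagent; luminescence.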
Pf growth 48h – P. falciparum growth inhibition at 48 hours (one generation). Potency, µM (highest dose often 28.7 µM), actives largely listed as inhibitors. P. falciparum luciferase growth in erythrocytes, 48 h. actives 5.9% (n = 310,000)
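Luciferase-expressing P. falciparum in infected erythrocytes (2% hematocrit, 0.1% parasitemia final) in RPMI 1640/0.5% Albumax were exposed to compound for 48 hours at 37 C, 5% CO2; growth read as luminescence.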
Numbers stand for hits. Unless noted, calls come from the whole dose curve; as a rule, active = well fitted inhibition curve with a large enough effect; inconclusive = small, poorly fitted or top-dose-only effect, or another doubt; inactive = no such curve, though single readings can be large or run the other way.

For CCc1ccc(OCCNC(=O)c2ccccc2SCc2ccccc2)cc1 the results were Marburg entry inh inconclusive, HCV inhibitor inconclusive, Lassa entry inh inconclusive, HCMV inh -88, Pf growth 96h inactive and Pf growth 48h inactive.
Screening CCOc1cc(/C=N/N=C(N)N)ccc1OCc1ccc(Cl)cc1 returned Marburg entry inh inconclusive, HCV inhibitor inconclusive, Lassa entry inh inconclusive, HCMV inh inactive, Pf growth 96h inconclusive and Pf growth 48h 1.5µM.
Screening Cc1cccc(N(C(=O)CNC(=O)c2ccco2)C(C(=O)NC2CCCCC2)c2cccnc2)c1 (stereo unspecified) returned Marburg entry inh inactive, HCV inhibitor inactive, Lassa entry inh inactive, HCMV inh inactive, Pf growth 96h inconclusive and Pf growth 48h inactive.
For CCOC(=O)C1=C(c2ccccc2)NC(=O)NC1c1ccc(O)c(Cl)c1 (stereo unspecified) the results were HCV inhibitor inactive, HCMV inh -101.6, Pf growth 96h inconclusive and Pf growth 48h inactive.
Screening Fc1ccccc1Cn1c2[n+](c3ccc(C(F)(F)F)cc31)CCCCC2 returned Marburg entry inh inactive, HCV inhibitor inactive, Lassa entry inh inactive, HCMV inh -67.6, Pf growth 96h 2.33µM and Pf growth 48h inconclusive.
`Oc1ccc(C[C@H]2CNC(=S)N2CC2CCCN2C[C@H](Cc2ccccc2)N2C[C@H](Cc3ccc(O)cc3)N(CC3CCCCCC3)C2=S)cc1` (stereo partly specified) gave HCV inhibitor inconclusive and HCMV inh -63.
For COc1ccc(C2c3[nH]c4ccccc4c3CCN2C(=O)Cc2nonc2C)c(F)c1 (stereo unspecified) the results were HCV inhibitor inconclusive, HCMV inh inactive, Pf growth 96h inconclusive and Pf growth 48h 10µM.
Screening C[C@H](CO)N1C[C@H](C)[C@@H](CN(C)CC2CC2)OCc2cnnn2CCCC1=O returned HCMV inh inactive.
Cc1c(Cc2ccccc2)c(=O)oc2cc(OCC(=O)c3ccccc3)ccc12 was read as Marburg entry inh inconclusive, HCV inhibitor inconclusive, Lassa entry inh inactive, HCMV inh inactive, Pf growth 96h inactive and Pf growth 48h inactive.
`O=C(Nc1cccc(C(F)(F)F)c1)n1cc(-c2ccccn2)c(N2CCOCC2)n1` gave Marburg entry inh inactive, HCV inhibitor inactive, Lassa entry inh inactive, HCMV inh -64, Pf growth 96h inconclusive and Pf growth 48h inconclusive.
`CCc1nnc(NC(=O)Cn2c(=O)oc3ccccc32)s1` gave Marburg entry inh inactive, HCV inhibitor inactive, Lassa entry inh inactive, HCMV inh inactive and Pf growth 96h inactive.
Cc1ccc(C)c2c1cc(C)c1nnc(SCC(=O)N3CCCc4ccccc43)n12 was read as Marburg entry inh inconclusive, HCV inhibitor inactive, Lassa entry inh inactive, HCMV inh inconclusive, Pf growth 96h inactive and Pf growth 48h inactive.
For C=CC[C@@H]1C=C[C@@H](Oc2ccc(OC)cc2)[C@H](COC(=O)c2ccc(Br)cc2)O1 the results were Marburg entry inh inactive.
`N#Cc1c(N)n(-c2cccc(Cl)c2)c2nc3ccccc3nc12` gave Marburg entry inh inactive, Lassa entry inh inactive and HCMV inh inactive.
Screening COCCN(CCOC)c1nc(-c2ccccc2)nc2ccccc12 returned HCV inhibitor inconclusive, HCMV inh inactive, Pf growth 96h inconclusive and Pf growth 48h 13µM.
CC(=O)Nc1ccccc1NC(=O)c1ccc(C)cc1C was read as Marburg entry inh inconclusive, HCV inhibitor inactive, Lassa entry inh inactive, HCMV inh -63, Pf growth 96h inconclusive and Pf growth 48h inactive.
For CC1(c2nc3ccccc3cc2C#N)OCCO1 the results were HCMV inh inactive.
COc1ccc(-c2csc3ncnc(Nc4ccc(OC)cc4OC)c23)cc1 was read as Lassa entry inh inactive and HCMV inh inconclusive.
`CCCCCc1nc2sc3c(c2c(=O)n1NC(=O)c1ccc([N+](=O)[O-])cc1)CC(C)(C)OC3` gave Marburg entry inh inconclusive, HCV inhibitor inconclusive, Lassa entry inh inconclusive, HCMV inh -89.3, Pf growth 96h inactive and Pf growth 48h inactive.
N#Cc1cccc(NC(=O)Cn2c3[n+](c4ccc(C(F)(F)F)cc42)CCCCC3)c1 was read as Marburg entry inh inconclusive, HCV inhibitor inactive, Lassa entry inh inactive, HCMV inh inconclusive, Pf growth 96h 0.828µM and Pf growth 48h 5.22µM.
`Cc1ccc2oc(-c3ccc(NC(=O)c4oc5ccc(Cl)cc5c4C)cc3)nc2c1` gave Lassa entry inh inactive and HCMV inh inactive.
For O=C(COC(=O)c1n[nH]c2ccccc12)Nc1cccc(S(=O)(=O)N2CCOCC2)c1 the results were Marburg entry inh inactive, HCV inhibitor inactive, Lassa entry inh inactive, HCMV inh inactive, Pf growth 96h inconclusive and Pf growth 48h inconclusive.
For CSc1cccc(NS(=O)(=O)c2ccc3c(c2)CCN3C(C)=O)c1 the results were HCV inhibitor 5.62µM, HCMV inh -87.9 and Pf growth 96h inconclusive.
Screening Cc1ccc(C(C)C)cc1OCC(=O)N/N=C/c1ccc2c(c1)OCCO2 returned Marburg entry inh inconclusive, HCV inhibitor inactive, Lassa entry inh 1.1µM, HCMV inh inactive, Pf growth 96h inactive and Pf growth 48h inactive.
Screening C=CC(=O)N1C/C(=C/c2ccccc2)C(=O)/C(=C\c2ccccc2)C1 returned Marburg entry inh 2.8µM, HCV inhibitor 6.3µM, Lassa entry inh inconclusive and HCMV inh -97.
For Fc1ccc(CSc2ncnc3scc(-c4ccccc4)c23)cc1 the results were Marburg entry inh inconclusive, HCV inhibitor inactive, Lassa entry inh inactive, HCMV inh inactive, Pf growth 96h inconclusive and Pf growth 48h inconclusive.
`Cc1ccccc1-n1c(O)c(/C=C2/C(c3ccccc3)=Nc3ccccc32)c(=O)[nH]c1=O` gave Marburg entry inh inconclusive, HCV inhibitor inconclusive, Lassa entry inh inconclusive, HCMV inh inactive, Pf growth 96h inactive and Pf growth 48h 12µM.
For CC(O)(C#CCN1CCCCCC1)c1ccccc1 (stereo unspecified) the results were Marburg entry inh inactive, HCV inhibitor inactive, Lassa entry inh inactive, HCMV inh -102, Pf growth 96h inconclusive and Pf growth 48h inactive.
Screening COc1ccc(C)cc1NC(=O)c1cc(S(=O)(=O)N2CCc3ccccc3C2)ccc1F returned Lassa entry inh inactive and HCMV inh inactive.
`O=C(COc1c(F)c(F)c(C(F)(F)F)c(F)c1F)Nc1ccc(N2CCOCC2)c(Cl)c1` gave Marburg entry inh inactive, HCV inhibitor inactive, Lassa entry inh inactive, HCMV inh inactive, Pf growth 96h inconclusive and Pf growth 48h inconclusive.
`COC(=O)C1=C(C(=O)OC)[C@@H]2N(Cc3ccccc3)c3ccccc3[C@@]23C[C@@H](CO)N(C(=O)CC(C)C)C3=N1` gave Marburg entry inh inactive.
For Cc1cc(C)c(S(=O)(=O)c2cccc(C)c2C)c(=O)[nH]1 the results were Marburg entry inh inactive, HCV inhibitor inconclusive, Lassa entry inh inactive, HCMV inh inactive, Pf growth 96h inactive and Pf growth 48h inactive.
`CN(C)c1ccc(C(=O)Nc2cccc(-c3nc4cccnc4s3)c2)cc1` gave Marburg entry inh inactive, Lassa entry inh inconclusive and HCMV inh inactive.

From PubChem BioAssay
